Sampled rows, rich in hits. Any-hit rate of the full collection: about 0.4%.
FMDV FLuc: antivirals against foot and mouth disease virus. FMDV antiviral cell assay, firefly luciferase signal. Potency, µM (titrated, usually from 57.5 µM), for the others: top-dose activity change, negative = inhibition, usual class: inhibitors. hit rate 0.23% among 120,000. AID 1745856; note: nearly all actives have a fitted effect of over 60% in size
FMDV RLuc: shows antiviral activity in FMDV Renilla assay. Potency, µM (series often up to 57.5 µM), for inactives: at the top dose activity change, negative = inhibition, usual class: inhibitors. FMDV replicon cells, Renilla luciferase signal. hit rate 0.32% among 120,000; note: nearly all actives have a fitted effect of over 55% in size
Starred values were filed as active, the others as inactive; ? = inconclusive; ! = not active in a repeat; [ ] = dose if it differs, or a comment. Calls come from the whole dose curve. % is set by controls: 0 for no effect and ±100 for the full control effect; potency is the fitted concentration of half-maximal effect.

SMILES	FMDV FLuc	FMDV RLuc
CNC(=O)c1ccccc1OCc1coc(-c2ccccc2)n1	?	10µM*
O=C(Nc1cccc2cccnc12)c1ccc(F)cc1	90%	-11%
O=S1(=O)C=CC2ON=C(c3c(Cl)cccc3Cl)C21 (stereo not drawn)	?	32µM*
O=C(Cc1ccc2ccccc2c1)Nc1nccs1	0%	0%
Nc1nc2c(s1)C(c1ccccc1OCc1ccccc1Cl)CC(=O)N2 (stereo not drawn)	-11%	-8%
CN(Cc1ccsc1)C(=O)CSc1nnc(COc2ccc(Cl)cc2)n1C	7%	9%
C=CCNc1nc2c(c(=O)n(C)c(=O)n2C)n1CC(O)COc1ccc(OC)cc1 (stereo not drawn)	?	22µM*
COc1cccc(N2CCN(c3ncc4c(n3)CCN(Cc3ccc(Br)cc3)C4)CC2)c1	7.1µM*	4µM*
O=C(NCC(c1ccccc1)c1ccccc1)c1nn(-c2ccccc2Cl)nc1CO	?	28µM*!
CCOc1cc(OCC)cc(C(=O)Nc2ccc(N3CCN(C(=O)c4ccccc4C)CC3)cc2)c1	-7%	-7%
CC1CCCCC1NC(=S)NN (stereo not drawn)	0%	25%
CC(C)NC(=O)NC(=O)COC(=O)c1ccc2ccccc2n1	3%	-14%
CCCCOc1ccc(C(=O)Nc2ccc3c(c2)N(C(C)=O)CCC3)cc1	1.3µM*	-12%
CCOc1ccc(-c2nc(CSCC(=O)N3CCN(c4cccc(C(F)(F)F)c4)CC3)c(C)o2)cc1	28µM*	?
CC[n+]1c(C)ccc2cc(C)ccc21	11%	7%
Cc1ccccc1CNc1ncnc2ccccc12	11µM*	?
COc1ccc(S(=O)(=O)Nc2cccc(-c3ccc(N4CCCCC4)nn3)c2)c(OC)c1	100%	200%
CSc1nc2c(c(=O)n(C)c(=O)n2C)n1Cc1cccc2ccccc12	16µM*	14µM*
O=S(=O)(Nc1cccc2cccnc12)c1ccc(F)cc1	?	22µM*
CCOc1ccc(C(=O)Nc2ccc3nc(SCC(=O)N(C)c4ccccc4)sc3c2)cc1	7.9µM*	?
O=C(Nc1ccc(C23CC4CC(CC(C4)C2)C3)cc1)c1cccc(Cl)c1	0.35µM*	-2%
COC1C(O)CC(OC2C(O)CC(OC3C(O)CC(OC4CCC5(C)C(CCC6[C@@H]5CC(O)C5(C)C(C7=CC(=O)OC7)CCC65O)C4)OC3C)OC2C)OC1C (stereo partly drawn)	?	0.5µM*
O=C(Nc1ccc(C(F)(F)F)cc1)C1CCN(c2nc3ccccc3o2)CC1	-24%	?
COc1ccc(CC(=O)OCC(=O)c2ccc3c(c2)OCCCO3)cc1	?	-2%
CCOc1ccc2nc(SCC(=O)N(Cc3ccccc3)C3CCS(=O)(=O)C3)[nH]c2c1 (stereo not drawn)	2%	5%
SMILES	FMDV FLuc	FMDV RLuc
CCCCOC(=O)c1ccc(NC(=O)c2ccc3c(c2)CCN3S(=O)(=O)c2ccccc2)cc1	-39%	-11%
CCSc1nc2n(n1)C(c1cccs1)C1=C(CC(C)(C)CC1=O)N2 (stereo not drawn)	10%	19%
CCCCC(=O)OCc1c(C(=O)OCC)sc(N)c1C#N	0%	6%
Cc1cccc(-c2noc(-c3ccc(N4CCOCC4)c([N+](=O)[O-])c3)n2)c1	-23%	2%
CC(=O)c1ccc(S(=O)(=O)N2CCn3cccc3C2c2ccc(F)c(F)c2)cc1 (stereo not drawn)	-9%	23%
COC(=O)c1ccc(NC(=O)CN(C)S(=O)(=O)c2ccc3c(c2)CCCC(=O)N3)cc1	-3%	1%
Cc1cc(C)cc(-n2ccnc2SCC(=O)Nc2cccc3ccccc23)c1	2%	13%
COc1ccc(Cc2nc(C)c(-c3ccccc3)s2)cc1OC	?	10µM*
CC1(C(=O)c2ccccc2)C(c2ccccc2)C1(C#N)C(N)=O (stereo not drawn)	14%	3%
COc1cccc(CNC(=O)c2nc(-c3ccccc3)oc2C)c1	31%	11%
CCCNc1nc(-c2ccc(S(=O)(=O)N3CCCCCC3)cc2)cs1	3%	48%
